UCHL1 inh: inhibitors of human UCHL1 deubiquitinase. purified UCHL1, Ub-rhodamine cleavage fluorescence. inhibition, % at 20 µM. hit rate 0.2% among 47,000. Ubiquitin carboxyl-terminal hydrolase isozyme L1 (Homo sapiens), P09936
USP8 block: inhibitors of human USP8 deubiquitinase. hit rate 4.2% among 47,000. Ubiquitin carboxyl-terminal hydrolase 8 (Homo sapiens), P40818. purified USP8, Ub-rhodamine cleavage fluorescence, 30 min. inhibition, % at 20 µM
USP10 block: inhibitors of human USP10 deubiquitinase; inhibition, % at 20 µM; hit rate 1.1% among 47,000; purified USP10, Ub-rhodamine fluorescence, 60 min; AID 1645856, 2021
USP7 inh: inhibitors of human USP7 deubiquitinase. purified USP7, Ub-rhodamine cleavage fluorescence. inhibition, % at 20 µM. hit rate 0.3% among 47,000. AID 1645854, 2021
Active calls of the source: *. In the library only some 4.6% were active in any assay of this set; here they are far more common. No stated cut-off is given here; in the data, active means inhibition above about 30%; inactive means the rest.

SMILES	UCHL1 inh	USP8 block	USP10 block	USP7 inh
NS(=O)(=O)c1ccc(CCNC(=O)Cc2cc(-c3ccc(F)cc3)on2)cc1	0	48*	-3	0
COc1ccc(C(CNC(=O)C(c2ccccc2)c2ccccc2)N2CCCC2)cc1 (configuration not stated)	-2	-1	-1	-14
COc1cccc(/C=C/C(=O)Nc2ccc(C)c(Cl)c2)c1	6	32*	11	-93
O=c1ccn(-c2ccccc2)nc1-c1nc(-c2ccc(Br)cc2)no1	4	62*	0	5
CCc1cc(C(=O)N2CCN(c3ccccn3)CC2)nc2ccnn12	-2	3	-1	-2
O=C(Nc1ccc(F)cc1F)c1cc(-c2ccccn2)n[nH]1	5	52*	13	12
CC(=O)Nc1nc2n(n1)C(c1ccccc1)CC(=O)N2 (configuration not stated)	-1	3	5	1
COc1cccc(-n2cnc3cc(C(=O)NCc4ccncc4)ccc3c2=O)c1	0	58*	1	0
COc1ccccc1Cn1ccc2nc3ccn(-c4ccncc4)c(=O)c3cc2c1=O	-1	-4	-1	-2
CC1=N[C@@]2(CC[C@@H]3CN(Cc4ccc(C)cc4)C[C@@H]32)C(=O)N1C	-4	-20	-4	-8
O=C(Nc1ccc2c(c1)OCO2)c1cncc(NS(=O)(=O)c2ccc3c(c2)OCCO3)c1	-6	45*	-8	-13
CCCOc1cccc(C(=O)Nc2ccc(-n3cnnn3)cc2)c1	2	48*	19	6
O=c1ccc(-c2nnc3c4ccccc4c(Cc4ccccc4)nn23)n[nH]1	4	59*	5	-2
COc1ccc(OCCCC(=O)Nc2ccccc2-c2nc3ccccc3[nH]2)cc1	2	35*	-8	3
C/C(Nc1ccc2oc(=O)ccc2c1)=C1/C(=O)CC2[C@H]1C2(C)C (some centres not stated)	-8	41*	-8	-7
Cc1ccc(C(=O)[C@H]2C(c3ccccc3OCC#N)=NO[C@]23C(=O)Nc2ccccc23)cc1	6	9	9	3
CN(C)C(=O)N1CCn2c(nnc2C2CCNCC2)C1	2	14	2	5
O=C(NCc1ccccc1)c1c(O)c2cccnc2n(-c2ccccc2)c1=O	0	2	5	2
CC(C)N1CCOCC2(CCCN(C(=O)c3ccc4ncccc4c3)C2)C1 (configuration not stated)	1	-15	4	9
O=C(Nc1cc(F)c2nc(N3CCOCC3)ccc2c1)C1CC1	7	59*	-8	-4
Cc1cc(=O)n(C)c2c(O)c3c(cc12)c(C)cc(=O)n3C	30*	50*	25	-105
O=C(Nc1ccccc1Cl)C1Cc2ccccc2CN1C(=O)c1ccccc1 (configuration not stated)	-3	36*	-10	-16
Cc1cc(C)cc(N(CCC(=O)Nc2ccccc2)S(=O)(=O)c2ccc3ccccc3c2)c1	9	23	10	14
COc1ccccc1N1CCN(C(=O)Cc2ccccc2[N+](=O)[O-])CC1	-2	-5	-2	-5
COc1ccc(N2CCN(C(=O)c3cncc(NS(=O)(=O)c4ccc(F)cc4)c3)CC2)cc1	2	42*	-2	-2
SMILES	UCHL1 inh	USP8 block	USP10 block	USP7 inh
Cn1cc(-c2nc(C(=O)Nc3ccc(C#N)cc3)cs2)c2cccnc21	2	85*	14	10
O=C(Cc1ccccc1F)N1CCC2(CC1)CC1(CO2)Nc2ccccc2-n2cccc21 (configuration not stated)	9	94*	5	-6
CC(=O)c1cc(-c2ccc(F)cc2)n(CC(=O)Nc2cccc(C)c2C)c1C	1	41*	35*	11
Cc1ccc(NC(=O)Cn2c(=O)n(CC(=O)NCCc3ccccc3)c(=O)c3sccc32)cc1C	0	50*	40*	19
CC1=C(c2ccc(Cl)cc2)S(=O)(=O)N=C1N1CCCN(C(=O)C2CCC2)CC1	2	13	0	-2
O=c1[nH]c2ccc(S(=O)(=O)Nc3ccc(O)c4ccccc34)cc2[nH]1	37*	95*	49*	-72
COc1ccccc1CNC(=O)C1CCCN(c2nc3ccsc3c(=O)s2)C1 (configuration not stated)	1	1	3	6
Cc1nccc(C(=O)N2CCCC3(C/C=C/Cc4ccccc4OCC(=O)NC3)C2)n1 (configuration not stated)	-3	-10	2	0
